Bioassay records (PubChem)
Tgondii IFNg: inhibitors of Toxoplasma gondii growth with IFN-gamma; Toxoplasma gondii growth in IFN-gamma-treated host cells; hits give low values; activity change, negative = inhibition, % (concentration not given with the values); actives 3.8% (n = 69,000); in the data active = activity change below about -70%, passing the limit was not always enough;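 note: host cells are HeLa cells infected with Toxoplasma gondii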
Large screens that a line does not name were inactive; ! = a repeat was not active. Many of the other results were omitted from the sample, so hits are more common in it than they were.

N#C/C(=C\c1ccc(O)c(O)c1)C(=O)NC1CCC(CC2CCC(NC(=O)/C(C#N)=C/c3ccc(O)c(O)c3)CC2)CC1 (centres undefined)	Tgondii IFNg -80
CCc1ccc(OCCCn2nnc3ccccc32)cc1	none
COc1ccc(NC(=O)C(=O)NCCc2csc(-c3cccc(F)c3)n2)cc1	none
O=c1c2cc(O)c(O)cc2oc2cc(O)c(C3O[C@H](CO)[C@H](O)[C@@H](O)[C@H]3O)c(O)c12 (some centres undefined)	none
COCC(C)(C)C(=O)N1CCc2[nH]nc(-c3ccc(F)c(F)c3)c2C1	none
COc1ccc(OC)c(NC(=O)c2nnn(Cc3nc(-c4cccc(Cl)c4)oc3C)c2C)c1	none
CO/N=C1\CC(C)(C)Cc2c(-c3ccn(C(=O)c4cccs4)n3)sc(SC)c21	Tgondii IFNg -76
COCC1CCCN(C(=O)c2ccc(-c3cccnc3)nc2)C1 (centres undefined)	none
COCCN(CCOC)C(=O)c1ccc2ccc(N3CCC(C)CC3)n2c1	Tgondii IFNg -88
COc1ccc(NC(=O)c2nnn(Cc3nc(-c4cccc(Cl)c4)oc3C)c2C)cc1	Tgondii IFNg -110
O=C(c1nc(-c2cccc(F)c2)n2c1CCCCC2)N1CCCCCC1	Tgondii IFNg -87
CN1CCN([C@@H]2CCN(S(C)(=O)=O)[C@H]2Cc2cnn(C)c2)CC1	none
CC(C)OCC12CCCOC1CCN(c1ccncn1)C2 (centres undefined)	none
Clc1ccc(NCn2nnc3ccccc32)cc1	none
CC1(C)CC(C(=O)N2CCC(n3cc(-c4ccccn4)nn3)CC2)CCO1 (centres undefined)	none
Cc1nc(C)c(C(=O)N2CCC(CC(=O)NC(C)c3ccccc3)CC2)s1 (centres undefined)	none
COc1ccc(CCN2C[C@@H]3CCN(C(=O)c4cnc(C)cn4)CC[C@H]3S2(=O)=O)cc1	none
O=C(CCC(=O)N1CCCCCC1)NC[C@@H]1CCNC[C@H]1O	none
CC(C)c1ccc2c(c1)CCC1C(C)(C(N)=O)CCCC21C (centres undefined)	Tgondii IFNg -72
O=C(COc1ccc(Cl)cc1)N1CCC2(CC1)Nc1ccccc1-n1cccc12	none
CC(C)CC(NS(=O)(=O)c1ccc2[nH]c(=O)ccc2c1)C(=O)NC1CCCCCCC1 (centres undefined)	none
CN1C[C@H](NC(=O)c2cccc(-c3nc4ccccc4[nH]3)c2)C[C@H]1CO	none
Cc1cc2ccccc2n1CCC(=O)NCc1nccn1C	none
O=C(CSc1nnc(-c2ccco2)o1)N1c2ccccc2Sc2ccc(Cl)cc21	none
O=C(c1ccccc1)N1CCC2(CC1)Nc1ccc(Cl)cc1-n1cccc12	none
c1cnn(-c2ccc(-c3ccc(CN4CCNCC4)cc3)cc2)c1	none
CCn1c(CC2CCN(Cc3ccc4occc4c3)CC2)nn(C)c1=O	none
Cc1ccc(-c2nc(Cn3nnc(C(=O)NC4CCCC4)c3C)c(C)o2)cc1	Tgondii IFNg -101
COc1ccc(C2c3c(n[nH]c3C)CC(C)(O)C2C(C)=O)cc1OC (centres undefined)	none
CS(=O)(=O)c1cccc(C(=O)Oc2ccccc2)c1	none
CN(Cc1nc(-c2ccc3c(c2)OCO3)no1)CC1COCCO1 (centres undefined)	none
Cn1c(=O)c2c(-c3ccc(F)cc3)cc(-c3cccc(F)c3)nc2n(C)c1=O	none
COc1cc2oc3cc(OC)c(OC)c(CC=C(C)C)c3c(=O)c2c(O)c1CC=C(C)C	none
CC(C)CN1C[C@@H]2CCN(C(=O)C3CCCO3)CC[C@H]2S1(=O)=O (some centres undefined)	none
Cc1sc2ncnc(NCc3ccco3)c2c1C	none
CSc1ccc(C2c3[nH]c4ccccc4c3CCN2C(=O)CCC2CCCC2)cc1 (centres undefined)	Tgondii IFNg -122
Cc1ccsc1C(=O)N1CCC(N2CCOCC2)CC1C(=O)O (centres undefined)	none
COc1ccc2c3c(n(C)c2c1)[C@@H](CO)N(Cc1nccs1)CC31CCN(C(=O)CN(C)C)CC1	none
COc1ccc(NC(=O)c2c(NS(=O)(=O)c3ccc(C)cc3)csc2C)cc1	none
O=C(N1Cc2cnn(CCO)c2C1)C1(c2ccccc2)CC1	none
Cc1cc(C(=O)Nc2ccc(-c3nc(Cn4cccn4)c(C)o3)cc2)no1	Tgondii IFNg -93
CCOc1ccccc1NC(=O)CN1CCC2(CC1)N=C(c1ccc(F)cc1)C(=O)N2	none
O=S(=O)(c1ccc(F)cc1)N1CCC2(CC1)Nc1ccc(Cl)cc1-n1cccc12	none
Cc1ccc(C2(O)CCN(c3ccc(C(=O)N(C)C)cn3)CC2)nc1	none
Cc1ccc(-c2cnc3ccccc3n2)cc1NC(=O)c1ccc(Br)o1	none
CC(C)=CCc1c(O)cc2oc(C)cc(=O)c2c1O	none
COc1ccc(S(=O)(=O)Nc2ccc3c(c2)C(=O)N([C@@H](C)CO)C[C@@H](C)[C@@H](CN(C)S(=O)(=O)c2ccc(Cl)cc2)OCCCC[C@H](C)O3)cc1	Tgondii IFNg -128
COCC1CCN(c2ccc(C(=O)N3CCC(N4CCOCC4)CC3)cn2)C1 (centres undefined)	none
CNC(=O)c1ccc(-c2nc(CN3CCN(S(=O)(=O)c4ccc(C)cc4C)CC3)c(C)o2)cc1	none
CC(C)c1cc(-c2n[nH]c(=O)n2-c2ccc3c(ccn3C)c2)c(O)cc1O	Tgondii IFNg -79
O=C1c2cccc3cccc(c23)C(=O)N1c1ccc2ncccc2c1	none
Cc1ccc(C)c(NC(=O)c2nnn(Cc3nc(-c4cccc(Cl)c4)oc3C)c2C)c1	none
Cc1cc(C)n(CC(=O)N2CCC(c3cc4cccnc4[nH]3)CC2)n1	none
COc1ccc(CNC(=O)Nc2ccc(-c3nc(-c4ccc(C)cc4C)co3)cc2)cc1	none
CC1N(CCN(C)C)C(=O)COC12CCN(Cc1cnn(C)c1)CC2 (centres undefined)	none
CCSc1nc(CC(=O)N(C)Cc2nc(-c3ccncc3)no2)cs1	none
Nc1nc2ccc(Cl)cc2c2nc(-c3ccco3)nn12	none
CN1c2ccc(C3=CCCCC3)cc2[C@@H]2[C@@H](CCN2C(=O)C2CCOCC2)[C@H]1CO	none
COc1ccc2c3c(n(C)c2c1)[C@@H](CO)N(C(=O)CN(C)C)CC31CN(Cc2nccs2)C1	Tgondii IFNg -109
CCC(=O)N1CCCC(c2cc(C(F)(F)F)c3c(=O)n(C)c(=O)n(C)c3n2)C1 (centres undefined)	Tgondii IFNg -78.6
Cc1ccc(-c2nc(Cn3nnc(C(=O)NCc4ccc(C(C)C)cc4)c3C)c(C)o2)cc1	none
Cc1cc(Nc2ccc(NC(=O)c3ccc(Nc4ccnc5ccccc45)cc3)cc2)nc(N)n1	Tgondii IFNg -78
COc1ccc(Oc2ccc(C(F)(F)F)cn2)cc1CN1CCCC1	none
Cc1ccc2nc(C)c(C(=O)N(C)Cc3noc(-c4ccccc4)n3)n2c1	none
CCOC(=O)c1cnc2ccccc2c1NCCO	none
COc1ccc(C(=O)NCCc2csc(-c3cccc(F)c3)n2)c(OC)c1	Tgondii IFNg -81
CC(C)CN1C[C@@H]2CCN(C(=O)NC3CCCC3)CC[C@H]2S1(=O)=O	none
Cc1ccc(N(Cc2nc(-c3ccccc3)oc2C)S(=O)(=O)c2cccs2)cc1	none
Cc1ccccc1-c1nc(CN(C)S(=O)(=O)c2ccc(Cl)cc2)c(C)o1	none
CSc1sc(C(=O)N2CCc3ccccc32)cc1S(=O)(=O)C(C)C	none
CC(=O)N1CCc2ncn(C)c2C1C(=O)NCCc1ccccc1 (centres undefined)	none
COc1cccc(-c2nc(CSc3nc4c(=O)[nH]cnc4n3-c3ccccc3)c(C)o2)c1OC	none
[2H]C([2H])([2H])C(O)(CCO[C@@H](C)[C@H]1CC[C@H]2/C(=C/C=C3/C[C@@H](O)C[C@H](O)C3=C)CCC[C@]12C)C([2H])([2H])[2H]	none
Cc1c(C2CCN(CCc3ccccc3)CC2)noc1-c1ccc(Cl)cc1	Tgondii IFNg -76!
CCOc1ccc(-c2nc(Cn3nnc(C(=O)Nc4cc(OC)ccc4OC)c3C)c(C)o2)cc1	none
CC(=O)Nc1cccc(NC(=O)C(=O)NCCc2csc(-c3ccc(F)cc3)n2)c1	none
CCc1ccccc1S(=O)(=O)N1CCc2nc(CNC(=O)C3CCC3)n(C)c2C1	Tgondii IFNg -84
CC(C)n1cc(CN2CCCC(C(=O)c3ccc(-c4ccccc4)cc3)C2)cn1 (centres undefined)	none
O=C(Nc1ccncc1)C12CC3CC(CC(C3)C1)C2	none
Cn1c(=O)c2c(ncn2Cc2ccccc2Cl)n(C)c1=O	none
COc1ccc(CN2C(=O)N(C)C3(CCN(Cc4nc(-c5ccccc5)cs4)CC3)C2=O)cc1	none
